Our source for the growth values is PubChem BioAssay (NCI).

Test systems include HCT-15 colon; HT29 colon; SNB-75 CNS; SNB-19 CNS; U251 CNS; PC-3 prostate; SK-MEL-5 melanoma; UACC-62 melanoma; LOX IMVI melanoma; SK-MEL-28 melanoma; SK-MEL-2 melanoma; EKVX NSCLC; SN12C renal; UO-31 renal; TK-10 renal; ACHN renal; CAKI-1 renal; A498 renal; CCRF-CEM leukemia; MOLT-4 leukemia.
Common to all, as to assay: NCI-60 one-dose screen, 48 h (100 = growth as untreated, 0 = no growth, -100 = all killed)
Common to all, as to details: 10 µM unless noted

About 83,000 compounds went through this panel and 20% of them were active in at least one assay; those are over-represented in the sample as a whole.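 A percent growth of 40 corresponds to 60% growth inhibition; 0 means no net growth; -100 means all cells died. Active threshold: below 10.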 Unmarked numbers belong to inactive results. The source made the active and inactive calls.

For `O=C1Nc2ccc(F)cc2/C1=N/c1nnc(Sc2ccccc2)s1`, the growth in the assay with HCT-15 colon is 98.3%; with HT29 colon, 105%; with SNB-75 CNS, 80.2%; in the assay on SNB-19 CNS it was 105%; with U251 CNS, 91.4%; in the assay with PC-3 prostate it was 91.7%. The growth in the assay with SK-MEL-5 melanoma was 86.7%; in the assay with UACC-62 melanoma, 88.8%; in the assay with LOX IMVI melanoma it was 90.9%; with SK-MEL-28 melanoma, 116%; in the assay with SK-MEL-2 melanoma, 102%; in the assay with EKVX NSCLC, 101%. The growth in the assay with SN12C renal was 95.4%; with UO-31 renal, 80.2%; in the assay with TK-10 renal, 111%; in the assay on ACHN renal, 82.2%; with CAKI-1 renal, 75.1%; in the assay with A498 renal, 79%. The growth in the assay on CCRF-CEM leukemia is 47.7%; with MOLT-4 leukemia, 77.2%.

On to `S=c1ssnc1-c1cccs1`, for which the growth in the assay with HCT-15 colon is 99%; with HT29 colon, 105%; with SNB-75 CNS, 97.1%; in the assay with SNB-19 CNS, 96.8%; with U251 CNS it was 100%; with PC-3 prostate, 94.3%. Further, the growth in the assay on SK-MEL-5 melanoma was 57.3%; in the assay with UACC-62 melanoma, 90.7%; with LOX IMVI melanoma, 92.3%; with SK-MEL-28 melanoma, 112%; in the assay with SK-MEL-2 melanoma, 103%; in the assay with EKVX NSCLC, 104%. The growth in the assay on SN12C renal was 106%; in the assay on UO-31 renal, 99.9%; in the assay with TK-10 renal it was 99.5%; in the assay on ACHN renal, 107%; with CAKI-1 renal it was 92.1%; in the assay on A498 renal, 23.4%. In addition, the results for the growth with CCRF-CEM leukemia and with MOLT-4 leukemia were 97.5% and 84.9%, respectively.

As for `O=C(Cn1cc(CN2C(=O)c3ccccc3S2(=O)=O)nn1)Nc1cccc(Cl)c1`, the growth in the assay on HCT-15 colon is 98.2%; in the assay with HT29 colon, 109%; in the assay with SNB-75 CNS, 87.8%; in the assay on SNB-19 CNS, 115%; in the assay with U251 CNS, 112%; with PC-3 prostate, 104%. In addition, the growth was 106% in the assay with SK-MEL-5 melanoma; 97.4% in the assay with UACC-62 melanoma; 89.5% in the assay with LOX IMVI melanoma; 105% in the assay on SK-MEL-28 melanoma; 96.7% in the assay with SK-MEL-2 melanoma; 103% with EKVX NSCLC. In addition, the growth in the assay on SN12C renal was 110%; with UO-31 renal, 101%; in the assay on TK-10 renal, 103%; with ACHN renal, 102%; in the assay on CAKI-1 renal, 98.5%; in the assay with A498 renal it was 110%. For the same compound, the growth was 104% with CCRF-CEM leukemia and 107% with MOLT-4 leukemia.

`N#CCC1=NC(c2cccs2)=Nc2ccccc2S1`: the growth in the assay on HCT-15 colon is 109%; in the assay on HT29 colon, 89.5%; with SNB-75 CNS, 94%; in the assay with SNB-19 CNS it was 87.9%; with U251 CNS, 87.7%; with PC-3 prostate it was 71.1%. Also, the growth with SK-MEL-5 melanoma was 93.8%; in the assay on UACC-62 melanoma, 70.1%; in the assay with LOX IMVI melanoma, 99.1%; with SK-MEL-28 melanoma it was 88.4%; with SK-MEL-2 melanoma, 96.9%; in the assay on EKVX NSCLC, 105%. Also, the growth in the assay with SN12C renal is 86.6%; with UO-31 renal, 79.1%; with TK-10 renal, 117%; in the assay on ACHN renal, 98.2%; with CAKI-1 renal, 95.6%; with A498 renal, 90.9%. For the same compound, the values for the growth with CCRF-CEM leukemia and in the assay on MOLT-4 leukemia were 90.8% and 92.5%, respectively.

Regarding `CCCCCCCCNc1cc2c3c(c1)CCCN3CCC2`, the growth in the assay with HCT-15 colon is 17.9%; in the assay with HT29 colon, -9.19% (active); in the assay with SNB-75 CNS, 35.9%; in the assay with SNB-19 CNS it was 17.5%; with U251 CNS, 15.5%; in the assay with PC-3 prostate it was -0.993% (active). The growth in the assay with SK-MEL-5 melanoma was -71.8% (active); with UACC-62 melanoma, 27.8%; in the assay on LOX IMVI melanoma it was 2.21% (active); in the assay on SK-MEL-28 melanoma it was 48.9%; in the assay on SK-MEL-2 melanoma, -46.6% (active); in the assay with EKVX NSCLC it was 10%. The growth in the assay on SN12C renal was 9.8% (active); with UO-31 renal, 61%; in the assay with TK-10 renal, 41.7%; in the assay with ACHN renal, 30.9%; with CAKI-1 renal, 38.6%; in the assay on A498 renal, 80.2%. Further, the growth in the assay with CCRF-CEM leukemia was 42.8%; in the assay on MOLT-4 leukemia, 27.5%.

In the case of `N#C/C(=C\c1ccc(-c2ccc(Cl)cc2)o1)c1ccc(Cl)cc1`, the growth is 79.2% with HCT-15 colon; 61.2% in the assay on HT29 colon; 14% with SNB-75 CNS; 62% in the assay on SNB-19 CNS; 21.6% with U251 CNS; 74.8% with PC-3 prostate. Besides, the growth is 91.4% in the assay with SK-MEL-5 melanoma; 78.7% in the assay with UACC-62 melanoma; 49.2% with LOX IMVI melanoma; 99.7% in the assay with SK-MEL-28 melanoma; 96.5% in the assay with SK-MEL-2 melanoma; 49.5% in the assay on EKVX NSCLC. Also, the growth in the assay with SN12C renal was 30%; in the assay on UO-31 renal it was -11.6% (active); in the assay on TK-10 renal, 14.6%; in the assay with ACHN renal, -20.1% (active); with CAKI-1 renal, 38.4%; in the assay with A498 renal it was 82.5%. The growth in the assay with CCRF-CEM leukemia is 66.6%; with MOLT-4 leukemia, 85.6%.

With `CCCCCCCC/C=C\CCCCCCCCOc1ccc(CC(=O)NCC[N+](C)(C)C)cc1`, the growth with HCT-15 colon was 60.4%; in the assay on HT29 colon, 24.5%; with SNB-75 CNS, 34.6%; in the assay on SNB-19 CNS it was 13.4%; in the assay on U251 CNS, 16.9%; in the assay with PC-3 prostate, 4.88% (active). Also, the growth in the assay on SK-MEL-5 melanoma was 87.3%; in the assay with UACC-62 melanoma, 61.3%; in the assay with LOX IMVI melanoma it was 83.2%; with SK-MEL-28 melanoma it was 91.7%; in the assay on SK-MEL-2 melanoma, 101%; in the assay on EKVX NSCLC, 87.8%. Besides, the growth in the assay on SN12C renal is 50%; with UO-31 renal, 92.8%; with TK-10 renal it was 24.6%; in the assay on ACHN renal it was 60.8%; with CAKI-1 renal, 44.6%; in the assay with A498 renal it was 68.9%. Also, the values for the growth with CCRF-CEM leukemia and in the assay on MOLT-4 leukemia were 54.6% and 75.1%, respectively.

Regarding `O=c1oc2c(cnc3ccccc32)cc1-c1cccs1`, the growth is 112% in the assay with HCT-15 colon; 111% in the assay with HT29 colon; 92% in the assay with SNB-75 CNS; 101% in the assay with SNB-19 CNS; 99.4% in the assay on U251 CNS; 97.3% in the assay with PC-3 prostate. The growth in the assay with SK-MEL-5 melanoma was 101%; in the assay with UACC-62 melanoma, 101%; with LOX IMVI melanoma, 106%; in the assay on SK-MEL-28 melanoma, 115%; with SK-MEL-2 melanoma it was 108%; with EKVX NSCLC, 103%. Besides, the growth was 98.4% in the assay on SN12C renal; 88.3% in the assay on UO-31 renal; 106% with TK-10 renal; 102% with ACHN renal; 88.9% in the assay with CAKI-1 renal; 107% in the assay on A498 renal. The growth is 103% with CCRF-CEM leukemia and 102% in the assay on MOLT-4 leukemia.
